Measurements reported in article PMC5540273 (PLoS ONE, 2017).

How the values were obtained:
Conditions in all cases: concentration: 1 μM, replicates: in singlicate; n = 1
SgK110 = tested on: SgK110
TAK1 = tested on: T1, TAK1
T1 construct: gene MAP3K7

TAOK1 = tested on: TAOK1
TAOK2 = tested on: TAOK2
TAOK3 = tested on: TAOK3
TBK1 = tested on: TBK1
TEC = tested on: TEC
TESK1 = tested on: TESK1
TGFBR1 = tested on: TGFBR1
TGFBR2 = tested on: TGFBR2
TIE1 = tested on: TIE1
TIE2 = tested on: T2, TIE2
T2 construct: gene TEK

TLK1 = tested on: TLK1
TLK2 = tested on: TLK2
TNIK = tested on: TNIK
TNK1 = tested on: TNK1
TNK2 = tested on: TNK2
TNNI3K = tested on: TNNI3K
TRKA = tested on: T3, TRKA
T3 construct: gene NTRK1

TRKB = tested on: TRKB
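Also: KINOMEscan kinase panel screen.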

With `Nc1nc(-c2ccc3c(N)n[nH]c3c2)cc(N2CCCCC2)n1` [GSK2228768] the “%Inh” value (SgK110) was 0%, the “%Inh” value (TAK1) was 0% and the “%Inh” value (TAOK1) was 0%. The “%Inh” value (TAOK2) was 0%, the “%Inh” value (TAOK3) was 0% and the “%Inh” value (TBK1) was 23%. The “%Inh” value (TEC) was 2%, the “%Inh” value (TESK1) was 0% and the “%Inh” value (TGFBR1) was 0%. For the same molecule, the “%Inh” value (TGFBR2) was 0%, the “%Inh” value (TIE1) was 6% and the “%Inh” value (TIE2) was 0%. For the same molecule, the “%Inh” value (TLK1) was 0%, the “%Inh” value (TLK2) was 0% and the “%Inh” value (TNIK) was 0%. For the same molecule, the “%Inh” value (TNK1) was 0%, the “%Inh” value (TNK2) was 13% and the “%Inh” value (TNNI3K) was 0%. The “%Inh” value (TRKA) was 0% and the “%Inh” value (TRKB) was 0%.
For `COC(=O)c1c(-c2ccccc2)c2cc(Cl)ccc2c(=O)n1Cc1ccc(S(C)(=O)=O)cc1`, the “%Inh” value (SgK110) was 46%, the “%Inh” value (TAK1) was 17% and the “%Inh” value (TAOK1) was 0%. For the same molecule, the “%Inh” value (TAOK2) was 0%, the “%Inh” value (TAOK3) was 0% and the “%Inh” value (TBK1) was 20%. The “%Inh” value (TEC) was 0%, the “%Inh” value (TESK1) was 0% and the “%Inh” value (TGFBR1) was 7%. The “%Inh” value (TGFBR2) was 5%, the “%Inh” value (TIE1) was 4% and the “%Inh” value (TIE2) was 0%. For the same molecule, the “%Inh” value (TLK1) was 19%, the “%Inh” value (TLK2) was 0% and the “%Inh” value (TNIK) was 4%. For the same molecule, the “%Inh” value (TNK1) was 0%, the “%Inh” value (TNK2) was 0% and the “%Inh” value (TNNI3K) was 19%. The “%Inh” value (TRKA) was 0% and the “%Inh” value (TRKB) was 0%.
With `Clc1cccc(-c2nc(Nc3ccncc3)c3ccccc3n2)c1` [GW873004] the “%Inh” value (SgK110) was 38%, the “%Inh” value (TAK1) was 0% and the “%Inh” value (TAOK1) was 0%. For the same molecule, the “%Inh” value (TAOK2) was 4%, the “%Inh” value (TAOK3) was 0% and the “%Inh” value (TBK1) was 11%. The “%Inh” value (TEC) was 17%, the “%Inh” value (TESK1) was 19% and the “%Inh” value (TGFBR2) was 17%. The “%Inh” value (TIE1) was 0%, the “%Inh” value (TIE2) was 48% and the “%Inh” value (TLK1) was 0%. The “%Inh” value (TLK2) was 0%, the “%Inh” value (TNIK) was 0% and the “%Inh” value (TNK1) was 59%. The “%Inh” value (TNK2) was 40%, the “%Inh” value (TNNI3K) was 0% and the “%Inh” value (TRKA) was 0%. The “%Inh” value (TRKB) was 0%.
In the case of `Fc1cccc(COc2ccc(Nc3ncnc4cc[nH]c34)cc2Cl)c1`, the “%Inh” value (SgK110) is reported as 0%, the “%Inh” value (TAK1) is reported as 8% and the “%Inh” value (TAOK1) is reported as 0%. The “%Inh” value (TAOK2) was 0%, the “%Inh” value (TAOK3) was 0% and the “%Inh” value (TBK1) was 4%. The “%Inh” value (TEC) was 18%, the “%Inh” value (TESK1) was 0% and the “%Inh” value (TGFBR1) was 9%. For the same molecule, the “%Inh” value (TGFBR2) was 0%, the “%Inh” value (TIE1) was 0% and the “%Inh” value (TIE2) was 5%. The “%Inh” value (TLK1) was 25%, the “%Inh” value (TLK2) was 12% and the “%Inh” value (TNIK) was 11%. The “%Inh” value (TNK1) was 0%, the “%Inh” value (TNK2) was 27% and the “%Inh” value (TNNI3K) was 5%. The “%Inh” value (TRKA) was 2% and the “%Inh” value (TRKB) was 17%.
For `CC(C)(C)OC(=O)NC1CCCN(c2cc(-c3ccc4c(N)n[nH]c4c3)nc(N)n2)C1` (stereo not shown) [GSK2286096], the “%Inh” value (SgK110) was 0%, the “%Inh” value (TAK1) was 0% and the “%Inh” value (TAOK1) was 0%. For the same molecule, the “%Inh” value (TAOK2) was 0%, the “%Inh” value (TAOK3) was 0% and the “%Inh” value (TBK1) was 74%. For the same molecule, the “%Inh” value (TEC) was 5%, the “%Inh” value (TESK1) was 0% and the “%Inh” value (TGFBR1) was 0%. For the same molecule, the “%Inh” value (TGFBR2) was 0%, the “%Inh” value (TIE1) was 0% and the “%Inh” value (TIE2) was 0%. The “%Inh” value (TLK1) was 0%, the “%Inh” value (TLK2) was 0% and the “%Inh” value (TNIK) was 0%. For the same molecule, the “%Inh” value (TNK1) was 10%, the “%Inh” value (TNK2) was 13% and the “%Inh” value (TNNI3K) was 6%. The “%Inh” value (TRKA) was 0% and the “%Inh” value (TRKB) was 0%.
With `CCCc1ccc(S(=O)(=O)NC2CCN(c3ccnc(Nc4ccc(OC)cc4)n3)C2)cc1` (stereo not shown) [GSK1379737] the “%Inh” value (SgK110) was 0%, the “%Inh” value (TAK1) was 0% and the “%Inh” value (TAOK1) was 0%. The “%Inh” value (TAOK2) was 0%, the “%Inh” value (TAOK3) was 0% and the “%Inh” value (TBK1) was 0%. For the same molecule, the “%Inh” value (TEC) was 0%, the “%Inh” value (TESK1) was 36% and the “%Inh” value (TGFBR1) was 28%. The “%Inh” value (TGFBR2) was 0%, the “%Inh” value (TIE1) was 34% and the “%Inh” value (TIE2) was 0%. The “%Inh” value (TLK1) was 0%, the “%Inh” value (TLK2) was 0% and the “%Inh” value (TNIK) was 0%. The “%Inh” value (TNK1) was 0%, the “%Inh” value (TNK2) was 11% and the “%Inh” value (TNNI3K) was 6%. For the same molecule, the “%Inh” value (TRKA) was 0% and the “%Inh” value (TRKB) was 23%.
In the case of `Oc1ccc2ncnc(Nc3ccc(OCc4ccccc4)cc3)c2c1` [GI262866], the “%Inh” value (SgK110) is reported as 0%, the “%Inh” value (TAK1) is reported as 0% and the “%Inh” value (TAOK1) is reported as 0%. The “%Inh” value (TAOK2) was 0%, the “%Inh” value (TAOK3) was 0% and the “%Inh” value (TBK1) was 0%. For the same molecule, the “%Inh” value (TEC) was 0%, the “%Inh” value (TESK1) was 0% and the “%Inh” value (TGFBR1) was 0%. For the same molecule, the “%Inh” value (TGFBR2) was 0%, the “%Inh” value (TIE1) was 19% and the “%Inh” value (TIE2) was 0%. The “%Inh” value (TLK1) was 0%, the “%Inh” value (TLK2) was 0% and the “%Inh” value (TNIK) was 0%. For the same molecule, the “%Inh” value (TNK1) was 0%, the “%Inh” value (TNK2) was 4% and the “%Inh” value (TNNI3K) was 77%. The “%Inh” value (TRKA) was 0% and the “%Inh” value (TRKB) was 0%.
In the case of `Nc1nc(-c2ccccn2)c(-c2ccnc3ccccc23)s1` [GW548057], the “%Inh” value (SgK110) is reported as 0%, the “%Inh” value (TAK1) is reported as 20% and the “%Inh” value (TAOK1) is reported as 0%. The “%Inh” value (TAOK2) was 0%, the “%Inh” value (TAOK3) was 0% and the “%Inh” value (TBK1) was 12%. The “%Inh” value (TEC) was 8%, the “%Inh” value (TESK1) was 0% and the “%Inh” value (TGFBR2) was 50%. For the same molecule, the “%Inh” value (TIE1) was 0%, the “%Inh” value (TIE2) was 0% and the “%Inh” value (TLK1) was 12%. The “%Inh” value (TLK2) was 4%, the “%Inh” value (TNIK) was 33% and the “%Inh” value (TNK1) was 0%. The “%Inh” value (TNK2) was 5%, the “%Inh” value (TNNI3K) was 0% and the “%Inh” value (TRKA) was 49%. The “%Inh” value (TRKB) was 0%.
For `CC(C)N1CCC(n2cnc(-c3ccc(F)cc3)c2-c2ccnc(N)n2)CC1` [SB-223132], the “%Inh” value (SgK110) was 0%, the “%Inh” value (TAK1) was 0% and the “%Inh” value (TAOK1) was 0%. The “%Inh” value (TAOK2) was 0%, the “%Inh” value (TAOK3) was 0% and the “%Inh” value (TBK1) was 50%. For the same molecule, the “%Inh” value (TEC) was 6%, the “%Inh” value (TESK1) was 23% and the “%Inh” value (TGFBR1) was 25%. For the same molecule, the “%Inh” value (TGFBR2) was 0%, the “%Inh” value (TIE1) was 0% and the “%Inh” value (TIE2) was 96.9%. The “%Inh” value (TLK1) was 5%, the “%Inh” value (TLK2) was 0% and the “%Inh” value (TNIK) was 11%. For the same molecule, the “%Inh” value (TNK1) was 3%, the “%Inh” value (TNK2) was 0% and the “%Inh” value (TNNI3K) was 4%. For the same molecule, the “%Inh” value (TRKA) was 0% and the “%Inh” value (TRKB) was 0%.
With `O=C(Nc1ccccc1)Nc1ccc(Oc2ccc3nccn3n2)cc1` the “%Inh” value (SgK110) was 27%, the “%Inh” value (TAK1) was 0% and the “%Inh” value (TAOK1) was 0%. For the same molecule, the “%Inh” value (TAOK2) was 5%, the “%Inh” value (TAOK3) was 0% and the “%Inh” value (TBK1) was 34%. For the same molecule, the “%Inh” value (TEC) was 10%, the “%Inh” value (TESK1) was 11% and the “%Inh” value (TGFBR1) was 0%. The “%Inh” value (TGFBR2) was 27%, the “%Inh” value (TIE1) was 13% and the “%Inh” value (TIE2) was 46%. For the same molecule, the “%Inh” value (TLK1) was 0%, the “%Inh” value (TLK2) was 0% and the “%Inh” value (TNIK) was 0%. For the same molecule, the “%Inh” value (TNK1) was 43%, the “%Inh” value (TNK2) was 10% and the “%Inh” value (TNNI3K) was 82%. The “%Inh” value (TRKA) was 0% and the “%Inh” value (TRKB) was 0%.
For `OCCOCCn1ccc2ncnc(Nc3ccc(Oc4cccc(Cl)c4)c(Cl)c3)c21`, the “%Inh” value (SgK110) was 0%, the “%Inh” value (TAK1) was 0% and the “%Inh” value (TAOK1) was 0%. For the same molecule, the “%Inh” value (TAOK2) was 0%, the “%Inh” value (TAOK3) was 0% and the “%Inh” value (TBK1) was 7%. For the same molecule, the “%Inh” value (TEC) was 0%, the “%Inh” value (TESK1) was 0% and the “%Inh” value (TGFBR1) was 7%. The “%Inh” value (TGFBR2) was 0%, the “%Inh” value (TIE1) was 0% and the “%Inh” value (TIE2) was 31%. For the same molecule, the “%Inh” value (TLK1) was 0%, the “%Inh” value (TLK2) was 0% and the “%Inh” value (TNIK) was 0%. The “%Inh” value (TNK1) was 0%, the “%Inh” value (TNK2) was 0% and the “%Inh” value (TNNI3K) was 0%. The “%Inh” value (TRKA) was 0% and the “%Inh” value (TRKB) was 0%.
In the case of `Nc1n[nH]c2nnc(-c3ccccc3)cc12` [SB-517389], the “%Inh” value (SgK110) is reported as 0%, the “%Inh” value (TAK1) is reported as 0% and the “%Inh” value (TAOK1) is reported as 0%. The “%Inh” value (TAOK2) was 0%, the “%Inh” value (TAOK3) was 3% and the “%Inh” value (TBK1) was 6%. The “%Inh” value (TEC) was 11%, the “%Inh” value (TESK1) was 27% and the “%Inh” value (TGFBR1) was 0%. The “%Inh” value (TGFBR2) was 0%, the “%Inh” value (TIE1) was 0% and the “%Inh” value (TIE2) was 0%. The “%Inh” value (TLK1) was 15%, the “%Inh” value (TLK2) was 0% and the “%Inh” value (TNIK) was 0%. For the same molecule, the “%Inh” value (TNK1) was 0%, the “%Inh” value (TNK2) was 20% and the “%Inh” value (TNNI3K) was 13%. For the same molecule, the “%Inh” value (TRKA) was 0% and the “%Inh” value (TRKB) was 0%.
